# Measurements: PubChem BioAssay
# Where “and” joins values, the source holds several entries; their conditions need not be identical. Equal entries are not always repeated. For some assays here: Entries with a potency or affinity are not part of this list. Calls of active or inactive are those of the source.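 Rule for the calls, unless noted: active = thallium flux through the channel raised or lowered by more than 3 SD from vehicle-only wells, actives on both sides; inactive = the rest.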
# Legend:
# [1] = polyglutamine-triggered caspase-3 activation inhibitors, cell-based (AID 1583); settings: polyglutamine-induced caspase-3 activation, cell assay; stronger effect = higher value;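 tested at 10 µM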
# [2] = suppressors of polyQ aggregation in yeast, 75Q-TubU reporter (AID 1593); settings: Yeast 75Q polyglutamine aggregation reporter
# [3] = rescue of polyQ-huntingtin neuronal dysfunction in worms, whole organism, C. elegans mechanosensory neurons, N-terminal huntingtin (AID 1599); settings: touch response, stronger effect = higher value
# [4] = inhibitors of mitochondrial cytochrome c release, biochemical, purified mitochondria (AID 1603); settings: stronger effect = lower value;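 note: mouse liver mitochondria challenged with calcium chloride; signal normalized to the plate average as 100%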
# [5] = inhibitors of polyQ protein aggregation (AID 1604); settings: polyglutamine-induced protein aggregation inhibition assay; stronger effect = higher value; tested at 2.5 µM
# [6] = enhancers of glutamate uptake in motor neurons, MN-1 cell line (AID 1612); settings: MN-1 motor neuron cells, stronger effect = higher value;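 note: tested at 1 µM final; 0% = mean of DMSO vehicle wells on each plate; positive means more glutamate uptake than control and negative means less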
# [7] = suppressors of polyglutamine aggregation in yeast, 75Q-TubH (AID 1616); settings: S. cerevisiae 75Q-TubH polyglutamine aggregation suppression; stronger effect = higher value
# [8] = hESC survival regulators, cell-based (AID 493140; call rule not given here;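 note: cells exposed to compounds for four days before counting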); settings: human embryonic stem cell survival screen; stronger effect = higher value
# [9] = test system: Hepatitis C virus NS3 helicase; test: HCV NS3 helicase inhibitors, primary screen, biochemical, fluorescence polarization, LOPAC1280 library (AID 687035; in the data active = inhibition above about 37%); settings: Purified HCV NS3 helicase, Cy5-dT15 ssDNA binding fluorescence polarization; stronger effect = higher value; concentration not given here
# [10] = Cy5 fluorescence interference with SSB-bound oligo, artefact control for HCV NS3 helicase inhibitor project, biochemical, NIH Clinical Collection, E. coli SSB (AID 743268; call rule not given here)
# [11] = modulation of C. elegans fzo-1 (AID 1259413; call rule not given here;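 note: fzo-1 mutant C. elegans worms in liquid wells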); settings: C. elegans fzo-1 modulator screen, mean read-out; stronger effect = higher value
# [12] = test system: R275C; test: modulators of BK channel variants, profiling panel, selectivity assay, cell-based, U2OS BacMam, thallium flux, beta subunits (AID 1259406); settings: at 30 µM;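 note: initial slope of Thallos dye fluorescence rise after thallium is added; log ratio against the mean of 0.3% DMSO vehicle wells on the same plate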
# [13] = test system: R275C/beta1; test: as above; settings: at 30 µM
# [14] = test system: R275C/beta2Delta; test: as above; settings: at 30 µM
# [15] = liver-stage malaria parasite growth inhibition, primary screen, cell-based, HepG2, luciferase luminescence, HepG2 viability (AID 624349; in the data active = parasite load remaining mostly below about 12%, no sharp cut-off; inactive = mostly above about 10%;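 note: 100% = mean of DMSO negative control wells on the same plate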); settings: P. berghei liver stage in HepG2, luciferase luminescence, concentration not given here; parasite load remaining: stronger effect = lower value; viability: measured here: HepG2 viability without parasites
# [16] = viability rescue of complex I mutant cybrids, primary screen, cell-based, galactose medium, ATP luminescence (AID 1645843;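 active = z-score of at least 1.8 in each of two replicates, scored against plate mean and spread of sample wells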;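 note: positive z means more ATP and so rescue of galactose-driven cybrid death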); settings: complex I mutant cybrid cells, 72 h, stronger effect = higher value
# [17] = test system: F380Y/beta1; test: modulators of BK channel variants, profiling panel, selectivity assay, cell-based, U2OS BacMam, thallium flux, beta subunits (AID 1259406); settings: at 30 µM;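 note: initial slope of Thallos dye fluorescence rise after thallium is added; log ratio against the mean of 0.3% DMSO vehicle wells on the same plate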
# [18] = test system: F380Y/beta4; test: as above; settings: at 30 µM
# [19] = test system: R275C/beta4; test: as above; settings: at 30 µM
# [20] = test system: R275C/Slo1WT/beta2; test: as above; settings: at 30 µM
structure (smiles),measurement,setting,value
Nc1c2c(nc3ccccc13)CCCC2,inhibition,[1],-14.1%
same,score,[2],1.21
same,rescue above control,[3],-13.1
same,cytochrome c release ratio,[4],0.63
same,inhibition of aggregation,[5],38.8%
same,glutamate uptake change,[6],4.59%
same,aggregation suppression score,[7],1.23
same,survival,[8],6.42 (inactive)
same,inhibition,[9],-2% (inactive)
same,fluorescence ratio,[10],0.95 (inactive)
same,mean signal,[11],215 (inactive)
same,log fold change Tl+ flux,[12],0.0238 (inactive)
same,log fold change Tl+ flux,[13],-0.0128 (inactive)
same,log fold change Tl+ flux,[14],-0.0194 (inactive)
CN(C)CCN(Cc1ccccc1)c1ccccn1,inhibition,[1],16.8%
same,score,[2],1.31
same,rescue above control,[3],2.67
same,cytochrome c release ratio,[4],1.13
same,inhibition of aggregation,[5],79.6%
same,glutamate uptake change,[6],-25.1%
same,aggregation suppression score,[7],1.09
same,parasite load remaining,[15],50.9% (inactive) and 109% (inactive)
same,viability,[15],82.5% and 67.3%
same,fluorescence ratio,[10],1.01 (inactive)
same,mean signal,[11],272 (inactive)
same,z-score,[16],0.73 (inactive)
same,log fold change Tl+ flux,[12],0.027 (inactive)
same,log fold change Tl+ flux,[13],0.0111 (inactive)
same,log fold change Tl+ flux,[14],-0.0395 (inactive)
CCC(=O)O[C@]1(C(=O)CCl)[C@@H](C)C[C@H]2[C@@H]3CCC4=CC(=O)C=C[C@]4(C)[C@@]3(F)[C@@H](O)C[C@@]21C,parasite load remaining,[15],49% (inactive) and 35.1% (inactive)
same,viability,[15],110% and 128%
same,fluorescence ratio,[10],1.01 (inactive)
same,z-score,[16],-1.34 (inactive) and 0.04 (inactive)
same,log fold change Tl+ flux,[17],0.254 (active)
same,log fold change Tl+ flux,[18],0.236 (active)
same,log fold change Tl+ flux,[12],-0.00176 (inactive)
same,log fold change Tl+ flux,[13],0.13 (active)
same,log fold change Tl+ flux,[14],0.172 (active)
same,log fold change Tl+ flux,[19],0.386 (active)
same,log fold change Tl+ flux,[20],0.0324 (inactive)
CCN(CC)CC(=O)Nc1c(C)cccc1C,inhibition,[1],-3.43%
same,score,[2],1.56
same,rescue above control,[3],-0.5
same,cytochrome c release ratio,[4],1.13
same,inhibition of aggregation,[5],87%
same,glutamate uptake change,[6],0.81%
same,aggregation suppression score,[7],1.18
same,survival,[8],23.2 (inactive)
same,inhibition,[9],-3% (inactive)
same,fluorescence ratio,[10],1.01 (inactive)
same,mean signal,[11],257 (inactive)
same,z-score,[16],0.01 (inactive) and 0.715 (inactive) and 0.48 (inactive)
same,log fold change Tl+ flux,[12],-0.00245 (inactive)
same,log fold change Tl+ flux,[13],-0.022 (inactive)
same,log fold change Tl+ flux,[14],0.00392 (inactive)
C[C@@H](O)[C@H]1C(=O)N2C(C(=O)O)=C(S[C@@H]3CN[C@H](C(=O)N(C)C)C3)[C@H](C)[C@H]12,survival,[8],4.17 (inactive)
same,parasite load remaining,[15],81% (inactive) and 101% (inactive) and 24.6% (inactive)
same,viability,[15],74.6% and 72.6% and 92%
same,fluorescence ratio,[10],1.04 (inactive)
same,mean signal,[11],272 (inactive)
same,z-score,[16],1.23 (inactive)
same,log fold change Tl+ flux,[17],0.00288 (inactive)
same,log fold change Tl+ flux,[18],-0.00589 (inactive)
same,log fold change Tl+ flux,[12],-0.0931 (inactive)
same,log fold change Tl+ flux,[13],-0.0201 (inactive)
same,log fold change Tl+ flux,[14],-0.042 (inactive)
same,log fold change Tl+ flux,[19],0.0148 (inactive)
same,log fold change Tl+ flux,[20],-0.00332 (inactive)
